The text below walks through data of PubChem BioAssay (NCI).

Holding throughout (test): NCI-60 one-dose screen, 48 h (100 = growth as untreated, 0 = no growth, -100 = all killed)
One experiment has as its system NCI-H23 lung. The conditions noted are these: 10 µM unless noted.
A further experiment has as its system NCI-H322M lung. The following applies: 10 µM unless noted.
The test system of another experiment is HOP-62 NSCLC. The following applies: 10 µM unless noted.
For the next experiment, the system named is NCI-H460 lung. The conditions noted are these: 10 µM unless noted.
The test system of a further experiment is NCI-H522 lung. The conditions noted are these: 10 µM.
The subject of a further experiment is A549/ATCC NSCLC. The following applies: 10 µM unless noted.
A further experiment concerns 786-0 renal. The following applies: 10 µM unless noted.
For the next experiment, the system named is COLO 205 colon. The following applies: 10 µM unless noted.
For a further experiment, the system named is HOP-92 NSCLC. The following applies: 10 µM unless noted.

About 83,000 compounds went through this panel and 20% of them were active in at least one assay; those are over-represented in the sample as a whole.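 48-hour exposure, single concentration, 96-well plates; percent growth endpoint where 0 means no net growth. Active: below 10.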 Values without a mark were called inactive. Active and inactive are the calls of the source.

Take `O=C1C=CC(=O)N1CCCCCCCCCCN1C(=O)C=CC1=O`: the growth is 85.2% in the experiment with NCI-H23 lung; 109% in the experiment with NCI-H322M lung; 88.7% in the experiment on HOP-62 NSCLC; 96.1% in the experiment on NCI-H460 lung; -60.7% (active) with NCI-H522 lung; 97.4% in the experiment with A549/ATCC NSCLC. For the same compound, the growth was 88.7% with 786-0 renal and 65.7% in the experiment with COLO 205 colon.

On to `Clc1nc(-c2ccccn2)nc2sc3c(c12)CCCCCC3`, for which the growth with NCI-H23 lung was 82.4%; with NCI-H322M lung, 84.5%; in the experiment with HOP-62 NSCLC it was 86.6%; with NCI-H460 lung it was 90.9%; in the experiment on A549/ATCC NSCLC, 99.8%; in the experiment with 786-0 renal it was 98.4%. Also, in the experiment with COLO 205 colon, the growth was 115%.

`COc1ccc(OC)c(C2C(C#N)=C(N)Oc3cc(O)ccc32)c1` (stereo not given): the growth in the experiment with NCI-H23 lung is 88%; with NCI-H322M lung, 102%; with HOP-62 NSCLC, 97.4%; with NCI-H460 lung, 108%; in the experiment on NCI-H522 lung it was 80.3%; with A549/ATCC NSCLC it was 97.1%. Besides, the growth in the experiment on 786-0 renal is 96.7%; with COLO 205 colon it was 101%.

As to `CN(C)C(=S)SCN1C(=O)c2ccc([N+](=O)[O-])cc2S1(=O)=O`, the growth with NCI-H23 lung is 99.7%; with NCI-H322M lung, 99%; with HOP-62 NSCLC, 105%; with NCI-H460 lung, 103%; in the experiment with NCI-H522 lung, 103%; in the experiment on A549/ATCC NSCLC it was 97.7%. The growth with 786-0 renal is 103%; with COLO 205 colon, 75.9%.

With `COC(=O)C1C2CC3c4[nH]c5cc(OC)ccc5c4CCN3CC2CC(OC2CCCCO2)C1OC` (stereo not given), the growth with NCI-H23 lung was 98.9%; in the experiment on NCI-H322M lung, 102%; in the experiment with HOP-62 NSCLC it was 108%; with NCI-H460 lung it was 107%; in the experiment on NCI-H522 lung, 93.6%; in the experiment with A549/ATCC NSCLC, 95.7%. Also, the growth with 786-0 renal was 101%; in the experiment on COLO 205 colon, 109%.

For the compound `COc1ccc(-c2c(-c3cc4c(c(OC)c3OC)OCO4)noc2N)cc1`, the growth in the experiment on NCI-H23 lung is 42.5%; in the experiment with NCI-H322M lung it was 54.2%; with HOP-62 NSCLC, 35.7%; with HOP-92 NSCLC, 15.3%; in the experiment on A549/ATCC NSCLC it was 24.1%; with 786-0 renal it was 38.4%. The growth in the experiment with COLO 205 colon was -2.51% (active).

`CN1CCN(C(=O)OCCOCCOC(=O)N2CCN(C)CC2)CC1`: the growth in the experiment with NCI-H23 lung was 97.6%; with NCI-H322M lung, 105%; in the experiment on HOP-62 NSCLC, 106%; in the experiment on NCI-H460 lung, 107%; in the experiment with A549/ATCC NSCLC, 104%; in the experiment on 786-0 renal, 94.5%. For the same compound, the growth in the experiment on COLO 205 colon was 102%.

On to `O=C1CC(c2ccsc2)c2snc(-c3ccc(Cl)cc3)c2N1` (stereo not given), for which the growth in the experiment on NCI-H23 lung is 35.9%; in the experiment on NCI-H322M lung it was 55.7%; with HOP-62 NSCLC it was 37.2%; in the experiment on HOP-92 NSCLC, 51.1%; with A549/ATCC NSCLC it was 35.1%; in the experiment on 786-0 renal it was 39.6%. Besides, the growth with COLO 205 colon is -42.8% (active).

Turning to `Nc1ccccc1-c1n[nH]c(=O)[nH]c1=O`, the growth with NCI-H23 lung was 96.6%; with NCI-H322M lung, 114%; in the experiment on HOP-62 NSCLC it was 112%; in the experiment on NCI-H460 lung, 107%; with A549/ATCC NSCLC, 105%; with 786-0 renal, 109%. The growth in the experiment with COLO 205 colon is 137%.

For `CN1CCN(c2nc(-c3ccncc3)nc3sc4c(c23)CCCCCC4)CC1`, the growth is 73% with NCI-H23 lung; 86.6% with NCI-H322M lung; 71% in the experiment on HOP-62 NSCLC; 84.3% in the experiment on NCI-H460 lung; 69% in the experiment with A549/ATCC NSCLC; 52.8% with COLO 205 colon.

On to `CC1=CN2C(=NC3=C(CCCC/C3=C\c3ccccc3)C2c2ccccc2)S1` (stereo not given), for which the growth in the experiment on NCI-H23 lung was 101%; in the experiment with NCI-H322M lung, 101%; in the experiment with HOP-62 NSCLC it was 103%; with NCI-H460 lung, 107%; in the experiment on A549/ATCC NSCLC, 108%; in the experiment on 786-0 renal, 105%. Besides, the growth in the experiment with COLO 205 colon was 122%.

On to `COc1cc(-c2nc(Nc3nc4ccccc4[nH]3)nc(N)c2C#N)cc(OC)c1OC`, for which the growth in the experiment with NCI-H23 lung was 87.9%; in the experiment with NCI-H322M lung it was 83.2%; in the experiment on HOP-62 NSCLC, 65.1%; in the experiment on HOP-92 NSCLC it was 50.5%; in the experiment with NCI-H522 lung it was 20.1%; in the experiment on A549/ATCC NSCLC, 69.6%. The growth is 67.1% in the experiment with 786-0 renal and 32.3% in the experiment on COLO 205 colon.

`NC(=O)c1cccc(-n2ccc3cc(NC(=O)Nc4ccc(Cl)c(Cl)c4)ccc32)n1`: the growth in the experiment on NCI-H23 lung was 92.9%; in the experiment with NCI-H322M lung, 96.7%; with HOP-62 NSCLC it was 81.1%; in the experiment on HOP-92 NSCLC, 78%; with NCI-H522 lung it was 68.2%; in the experiment on A549/ATCC NSCLC it was 74.4%. For the same compound, in the experiment on 786-0 renal, the growth was 66.4%.

Turning to `O=c1nc(NO)[nH]c(=O)n1Cc1ccc(F)cc1`, the growth in the experiment with NCI-H23 lung was 106%; in the experiment with NCI-H322M lung, 98.8%; in the experiment with HOP-62 NSCLC it was 107%; with NCI-H460 lung, 102%; in the experiment with A549/ATCC NSCLC, 104%; in the experiment on 786-0 renal it was 101%. Besides, in the experiment on COLO 205 colon, the growth was 118%.

Turning to `O=[N+]([O-])c1cc2c(cc1Br)-c1ccccc1C2`, the growth in the experiment with NCI-H23 lung was 84.7%; in the experiment with NCI-H322M lung, 115%; in the experiment on HOP-62 NSCLC it was 81.4%; in the experiment on NCI-H460 lung it was 102%; with NCI-H522 lung, 77.6%; in the experiment with A549/ATCC NSCLC it was 90.9%. In addition, the growth in the experiment on 786-0 renal is 88.4%; in the experiment with COLO 205 colon it was 84.6%.

In the case of `O=c1[nH]c(=S)[nH]c(=O)n1Cc1cccc2ccccc12`, the growth in the experiment with NCI-H23 lung was 102%; in the experiment with NCI-H322M lung it was 114%; in the experiment on HOP-62 NSCLC, 106%; in the experiment with NCI-H460 lung, 97.6%; with A549/ATCC NSCLC, 99.7%; in the experiment with COLO 205 colon, 120%.

In the case of `CS(=O)(=O)Nc1cccc(C(=O)NCc2ccc(N3CCOCC3)cc2)c1`, the growth in the experiment with NCI-H23 lung was 104%; in the experiment on NCI-H322M lung, 112%; with HOP-62 NSCLC, 107%; in the experiment on NCI-H460 lung it was 109%; in the experiment with A549/ATCC NSCLC, 119%; with 786-0 renal it was 101%. In addition, the growth with COLO 205 colon is 112%.

Turning to `O=C1NC(=O)C2(CCCC2C(=O)O)N1` (stereo not given), the growth with NCI-H23 lung is 98.3%; with NCI-H322M lung, 117%; in the experiment with HOP-62 NSCLC, 111%; in the experiment on NCI-H460 lung it was 106%; in the experiment on A549/ATCC NSCLC it was 105%; in the experiment with 786-0 renal, 94.9%. In addition, in the experiment on COLO 205 colon, the growth was 109%.
